Results: ChEMBL document CHEMBL3988442, “University of Dundee, Small-Polar-MMV Screening Library” (2021)
The campaign covered roughly 48,000 compounds. About 13,000 (27%) showed an effect of 50% or more. The list shows a part of the results.

Tested on: Wolbachia pipientis
Assay: Anti-Wolbachia Cell-Based Screen
Format: functional
Parameters: scale not given: in the data most compounds retested in dose-response had high values
Settings: 5 µM

Structure (SMILES) | Percent Effect [%]
O=C(NCC1CCS(=O)(=O)C1)c1ccc(NC(=O)c2ccco2)cc1 (stereo not given) | 100.2
CCCn1ccnc1-c1nccn1CCC(N)=O | -22.61
CC(C)COCCC(=O)Nc1c(-c2ccc(F)cc2)ncn1C | 34.39
CN(Cc1ccc(Cl)s1)C(=O)CN(C)C1CCc2ccccc21 (stereo not given) | 3.858
CCN(CC)c1ncnc2c1CCN(c1ccc(C)nn1)CC2 | 109.1
CC(=O)N1Cc2nc(C(=O)NCCc3cccnc3)oc2C1 | -18.72
CC(C)(N)C(=O)N1CCCC1c1cncc(Oc2ccc(F)cc2)n1 (stereo not given) | 9.255
COC(=O)c1ccc(N2CCN(C(=O)C3CCC3)C(C)C2)cc1 (stereo not given) | -8.706
Cc1nc(N2CCOCC2)nc2c1CCN(C(=O)N1CCCC1)CC2 | 118.6
CN(C)CCO[C@H]1C[C@@H](O)C12CCN(c1cnccn1)CC2 | 0.5833
CN(Cc1cccs1)C1CCC[C@@H]2CN(C(=O)c3cnccn3)C[C@H]12.O=C(O)C(F)(F)F (stereo not given in full) | 14.26
Cn1cc(CN2CCC(F)(F)C3(CCN(c4ccccn4)C3)C2)cn1.O=C(O)C(F)(F)F.O=C(O)C(F)(F)F (stereo not given) | 97.58
CC(C)c1n[nH]c(C2CN(CC(=O)N(C)Cc3ccco3)CCO2)n1 (stereo not given) | -2.203
CNC(=O)CN(C)c1cncc(OCC(C)C)n1 | -2.547
CCN1CCC(N[C@@H]2CC[C@@H]2NC(=O)Cc2csc(C)n2)CC1 | 2.853
O=C(c1cncc2ccccc12)N1CCC[C@@H]1CO | 106.1
c1cncc(-c2nnc([C@H]3CCN(CC4CCCCC4)C3)o2)c1 | 11.75
Cc1cc(N2Cc3cnc(CC(C)C)nc3C2)nc(N)n1 | -9.889
CCN(C)C(=O)c1ccc(N(C)Cc2cc(-c3cccnc3)no2)nc1 | 3.484
O=C(CCc1ccsc1)N1CCC(n2cc(CO)nn2)CC1 | -0.2022
CN(C)C1CCN(C(=O)CCc2cc(Br)cs2)CC1 | 1.097
Nc1cc(-c2cccs2)nn(CC(=O)N2CCc3ccccc32)c1=O | 164.1

Structure (SMILES) | Percent Effect [%]
COc1cccc(CN2CCCCC2c2n[nH]cc2-c2cc(C)no2)c1.Cl (stereo not given) | 78.4
CS(=O)(=O)NC1CCN(C(=O)c2ccc(F)cc2)CC1 | 22.77
COc1ccc(CN2C[C@H](N3CCCC3=O)[C@@H]3OCCC[C@@H]32)cc1.O=C(O)C(F)(F)F | 8.325
CN(C)C(=O)CN1CCOCC2(C1)CN(c1ncc(F)cn1)CCO2.O=C(O)C(F)(F)F (stereo not given) | 98.39
CO[C@H]1CO[C@@]2(CCCN(C(=O)N(C)C)C2)C1 | 112.3
CN1C(=O)C(c2ccccc2)CC12CCN(CCN)CC2 (stereo not given) | -103.7
O=C(Cc1ccccc1F)N1CCCCC1c1ccn2ccnc2n1 (stereo not given) | 125
C=C(C)CN1CCC(NC(=O)NCCc2cccc(C(N)=O)c2)CC1 | -8.268
Cc1csc(CN2CCC3(CC2)COC(COc2ccccn2)C3)n1 (stereo not given) | 106.5
CCN(CC)S(=O)(=O)NC(C)C(=O)N(C)C (stereo not given) | -9.888
Cc1ccc(OCCCNC(=O)Cc2nc3ncccn3n2)cc1 | -3.394
Cc1cc(C)c2ncn(CCOCCO)c(=O)c2c1 | -8.527
CCN1CCC2(CC1)CC(NC(=O)c1ccnnc1)c1ccccc12.O=C(O)C(F)(F)F (stereo not given) | -6.669
CN(C)CCCN(C)C1CCN(c2cccc(-c3cscn3)c2)CC1 | 6.682
O=C1CC(N(C(=O)c2ccc3c(c2)CCC3)C2CC2)C(=O)N1 (stereo not given) | -12.36
Cc1ccc(-c2nnc(CNC(=O)c3cccnc3)o2)cn1 | 101.6
C1CCCN(c2nc(C3CC3)no2)CC1 | 3.376
COCC1CN(S(=O)(=O)c2cccs2)Cc2ncnn2C1 (stereo not given) | -4.986
O=C(NC1CC1)[C@H]1C[C@H]2OCC[C@H]2N(Cc2cccc3ccccc23)C1.O=C(O)C(F)(F)F | -4.229
CC(C)N1CCc2ncn(C)c2C1C(=O)N1CCOCC1.O=C(O)C(F)(F)F (stereo not given) | -11.58
CN(c1ccncn1)C1CC2(CCN(C(=O)Cc3cccs3)C2)C1 (stereo not given) | 98.18
c1ccc(OCC2CC3(CCN(Cc4ccncc4)CC3)CO2)nc1 (stereo not given) | 4.031

Structure (SMILES) | Percent Effect [%]
CCn1ccnc1CN(C)CC1CCCN1c1cccnn1 (stereo not given) | 7.087
CC(NCc1ccccn1)c1cc2c(cc1Br)OCCO2 (stereo not given) | 9.612
CCN(CCNCc1ccc(C#N)cc1)C1CC1 | -16.49
Cc1c(C(C)NC2CCN(C(C)C)CC2)cnn1-c1ccc(F)cc1F (stereo not given) | -0.2198
COCC(=O)N1CCC(c2cc(-c3ccc(N)nc3)cc(C)n2)CC1 | 134.8
O=C(COCc1ccccc1)N1CCCC(n2cncn2)C1 (stereo not given) | 1.365
O=c1cc(Cn2cncn2)nc2n1CCCN(CC1CCOCC1)C2 | -15.84
O=C(Nc1cccc(N2CCN(CC3CC3)CC2)c1)C1CCOC1 (stereo not given) | -7.118
CCC(C)NC(=O)c1cccc(CNC(=O)CC(F)(F)F)c1 (stereo not given) | 4.521
CC(=O)N1CCc2[nH]nc(C(=O)N3CCOCC3)c2C1 | -13.35
CC(C)C(NC(=O)NCC1(CO)CC1)c1nnc2n1CCC2 (stereo not given) | 14.94
CCCOc1ccc(CNc2cncc(-n3cccn3)n2)cc1 | 92.88
O=C1CO[C@@H]2CN(C(=O)CCc3ccccc3)C[C@H]2N1 | -22.36
CC(C)n1c2ccccc2c2c1cc(C(=O)N(C)C)n2S(C)(=O)=O | 91.91
O=C(c1cc2ccccc2c(=O)[nH]1)N1CCN(CCO)CC1 | -3.156
Cc1cccnc1NC(=O)C(C)Cn1nc(C(F)(F)F)cc1C (stereo not given) | 5.887
CCCN1CCc2[nH]nc(C(=O)N3CCNC(=O)C3)c2C1.O=C(O)C(F)(F)F.O=C(O)C(F)(F)F | -12.08
CN1CCCN(C(=O)NCCNc2ncccc2C#N)CC1 | -11.99
O=C(c1cnccn1)N1C[C@@H]2CC[C@H](C1)N(C(=O)Cc1ccsc1)C2 | 0.9084
O=c1cc(CN(CCO)C2CC2)nc2ccccn12 | -7.428
CCCOc1cccc(CNC(=O)CN2CCN(C)CC2C)c1 (stereo not given) | -6.684
Cc1cnc(C(=O)N2CCCCC2c2[nH]ncc2S(C)(=O)=O)cn1 (stereo not given) | -8.056

Structure (SMILES) | Percent Effect [%]
CCCN(C)CC1CCN(c2ncc(Br)cn2)C1 (stereo not given) | -2.862
CN(C)c1ncc(-c2cc(C(=O)NC(C)(C)CO)n(CC3CC3)c2)cn1 | 111.9
CC(C)C(=O)N1Cc2ccccc2CC2(CCCN2C)C1 (stereo not given) | 90.17
Cc1cc2cc(C(=O)N[C@@H]3CC[C@@H](N4CCCC4)[C@@H]3O)ccc2o1 | 117.2
CCN(CC)C(=O)CSc1nc2c(cnn2CCO)c(=O)[nH]1 | 123.9
CC(C)[C@]1(O)CN(C(=O)C2(Cn3cccn3)CC2)C[C@H]1C | 94.9
COc1ccc(CCNC(=O)C2CCC(Cn3cnnn3)CC2)cc1 (stereo not given) | -2.407
CC(C)N1CCCC(C(=O)N2CCN(c3nsc4ccccc34)CC2)C1 (stereo not given) | 104.9
CN(C)C(=O)Cc1ccccc1NCc1cc(C#N)ccc1F | 6.834
Cc1noc(CCCC(=O)N2CCNC(=O)C2)n1 | -6.568
COC(=O)c1ccc2c(-c3ccnc(N[C@@H](C)CO)n3)c[nH]c2c1 | 96.47
CC[C@H]1CN(C(=O)c2cnc(CN3CCCC3)s2)CC[C@@]1(C)O | 12.41
CN1CCN(Cc2cnc3n2CCN(C(=O)c2cscn2)C3)CC1 | 22
COc1ccc2c(C)c(C(=O)NC3CCCOC3)oc2c1 (stereo not given) | -7.174
CCn1cnnc1C1CCN(C(=O)c2cccc3c2ccn3C)CC1 | 4.279
CCCn1nc(C)c(CN2CC3(CCOC3)CCC2=O)c1C (stereo not given) | -15.65
O=C(C1CC1)N1CCN(Cc2ccncc2)c2ncccc2C1.O=C(O)C(F)(F)F.O=C(O)C(F)(F)F | 97.41
CC(=O)NCC1CCN(C(=O)c2csc(-c3ccc(C)cc3C)n2)CC1 | -1.979
CCn1cc(NC(=O)NCCc2ccc3c(c2)OCCO3)cn1 | 126.5
Cn1c(C(=O)NC2CC2)nc2c1CCN(c1ncccn1)C2 | -5.985
O=C(NCc1cc(Br)cs1)Nc1cn[nH]c1 | 79.99
CN(C)CC1CN(Cc2cccc(C#N)c2)Cc2nccn2C1.O=C(O)C(F)(F)F.O=C(O)C(F)(F)F (stereo not given) | 95.93

Structure (SMILES) | Percent Effect [%]
Cn1ccnc1C1CCCN(C(=O)c2ccncc2F)C1 (stereo not given) | 111.1
O=C(C1CCSCC1)N1CCC2(CC1)COC(COCC1CC1)C2 (stereo not given) | 0.4038
NC(=O)CSc1nnc2[nH]c(=O)c3c(n12)CCCC3 | 2.529
COCCCNc1cc(C(=O)N2CCOCC2)ccc1C | 15.11
Cn1c(CN2CCCCC2)cc(=O)c(O)c1CN1CCCCC1 | 95.65
O=C(NCC1(O)CCOC1)NCC1(c2ccccc2Cl)CC1 (stereo not given) | 3.661
O=C(NCCCOCC1CC1)Nc1cccnc1N1CCOCC1 | -4.484
COCC(=O)N1CCC2(CC1)COCCN2CCN(C)C.O=C(O)C(F)(F)F.O=C(O)C(F)(F)F | -13.01
Cc1cnc(N2CCC3(CCCN(c4ccc(C)nn4)C3)C2)nc1 (stereo not given) | -1.521
COCCN1C(=O)CC(N2CCN(c3ccc(OC)cc3)CC2)C1=O (stereo not given) | 6.624
Cc1noc(C)c1CN1CC[C@H]2[C@@H]1CCC(=O)N2CC1CCOCC1.O=C(O)C(F)(F)F | 107.1
COCC(=O)NC[C@H]1CC[C@H](c2nnc(-c3cccnc3)o2)CC1 | 199.6
Cc1cnn(CCCNC2Cc3ccccc3C2)c1 | 8.956
CCOCC(O)CN1CCN(C(=O)c2cc(F)ccc2C)CC1 (stereo not given) | -5.879
CN1CCN(c2ccc(NC(=O)c3cccs3)c(C(F)(F)F)c2)CC1 | -12.21
COc1ccc(Cl)cc1CN1CC(n2cccn2)C1 | -1.811
CN(C)c1cnnc(N2CCN(C(=O)Cc3ccccc3)CC2)c1 | 6.121
O=C(Cn1cc(C(=O)O)ccc1=O)Nc1ccc(Cl)cc1F | 21.2
NC(=O)c1ccc(C(=O)N2CCCCC2C2OCCO2)cc1 (stereo not given) | -10.24
O=C1C(Nc2ccc3nccnc3n2)CCN1c1ccccc1F (stereo not given) | -13.15
CC(C)n1c(=O)c2ccccc2n(CCN2CCCCC2)c1=O | 58.61
Cn1cc(C(=O)Nc2ccc(CN3CCOCC3)cn2)cn1 | -16.87
